These results are taken from ChEMBL document CHEMBL4513216, “Probing the Open Global Health Chemical Diversity Library for Multistage-Active Starting Points for Next-Generation Antimalarials” (ACS Infect Dis, 2020).

Screen size: about 69,000 compounds; about 8,600 (12%) showed an effect of 50% or more. The sample holds strong results, similar compounds and a random draw of the others, so the mix is not that of the screen.

The test system of this assay is Plasmodium berghei. Nature of the assay: Screen against P. berghei liver stage (PbLuc), transformed with Luciferase, at 10uM. The conditions noted are these: tested at 10 uM. It is filed as functional, HepG2.
Turning to `O=C(NCc1csc(Br)c1)Nc1cn[nH]c1`, the INHIBITION came to 17.5%.

Take `O=C1CCC2(CCOC2)CN1Cc1ccc2nsnc2c1` (centres undefined): the INHIBITION is listed as 16.8%.

Take `CCOc1ccc(Br)cc1C1CCCN1` (centres undefined): the INHIBITION is reported as 16.8%.

In the case of `COc1ccc(-n2cc(CNC(=O)c3cc[nH]n3)nn2)cc1`, the INHIBITION is reported as -120%.

Take `COCCc1noc(CN2CCC(c3ccccc3C(=O)O)C2)n1` (centres undefined): the INHIBITION is 35.7%.

On to `Cc1cc(CN(C2CC2)C(C)C(C)C)on1` (centres undefined), for which the INHIBITION was -21.8%.

Take `CSCC(=O)N1CCCCC1Cn1cc(C)cn1` (centres undefined): the INHIBITION was -5.25%.

Turning to `COc1ccccc1C(=O)C1CCCN(c2cc(C#N)ccn2)C1` (centres undefined), the INHIBITION was 18.5%.

Regarding `CCC1CCCCN1C(=O)CCn1cnc2sccc2c1=O` (centres undefined), the INHIBITION came to 25.4%.

On to `CN(Cc1ccc(F)cc1)C(=O)Cn1nc(-c2ccc(F)cc2)oc1=O`, for which the INHIBITION was 1.58%.

Turning to `O=C(C1CC1)N(CCc1ccccc1)C1CCOC1` (centres undefined), the INHIBITION stood at -28.6%.

With `NC(=O)N1CCCN(C2CCc3ccc(F)cc32)CC1` (centres undefined), the INHIBITION was 84.2%.

For `Cc1cnn(CCNCc2ccc(OCc3ccccn3)cc2)c1`, the INHIBITION was 34.6%.

Consider `Cn1ccc2c(C(=O)NC3CN4CCC3CC4)cccc21` (centres undefined), for which the INHIBITION is listed as 32.2%.

In the case of `CNC(=O)c1ccnc(N2CCCC(COc3cccc(C)c3)C2)c1` (centres undefined), the INHIBITION was 47.2%.

With `CCOCC(=O)N1CCOCC2(CCN(c3ncccn3)C2)C1` (centres undefined), the INHIBITION is reported as 14.5%.

As to `COCCN1CCCN(C(=O)NC(C)Cn2ccnc2)CC1` (centres undefined), the INHIBITION is given as 26.3%.

Regarding `COc1cc(CNCc2ccc(C(C)O)cc2)cc2c1OCO2` (centres undefined), the INHIBITION is 49.3%.

Regarding `O=C(CCCc1nc(C2CC2)no1)N1CCCC(c2ccn[nH]2)C1` (centres undefined), the INHIBITION amounted to 52.6%.

For the molecule `N#Cc1ccc(N2CCC(OC3CCOCC3)CC2)cc1Cl`, the INHIBITION was found to be 57%.

Take `NC(CC1CCCC1)c1ccc(Oc2ccccc2)cc1` (centres undefined): the INHIBITION was found to be 80.1%.

`Cc1ccc(F)cc1C(=O)N1CCN(S(C)(=O)=O)[C@@H](C)C1`: the INHIBITION is recorded as -2.23%.

As to `Cc1ccc(Oc2ncccc2CNC(=O)C2COC(=O)N2)c(F)c1F` (centres undefined), the INHIBITION was found to be 12.9%.

`CCN(C(=O)NCc1ccc(C)cc1OC)C(C)c1cccnc1` (centres undefined): the INHIBITION is 29.8%.

With `COc1ccc(C)cc1-c1csc(N)c1C#N`, the INHIBITION is 1.86%.

With `CCCn1nc(C)c(CN2CC3(CCOC3)CCC2=O)c1C` (centres undefined), the INHIBITION worked out at 64.5%.

With `CN(C(=O)c1cccc(NCC(=O)O)c1)C(C1CC1)C1CC1`, the INHIBITION came to 44.8%.

In the case of `O=C(NCC(F)F)c1ccc(S(=O)(=O)NCCc2ccncc2)cc1`, the INHIBITION worked out at 52.2%.

In the case of `CCCC(=O)N1CCc2c(CNS(C)(=O)=O)cncc2C1`, the INHIBITION is 13.5%.

As to `CC(C)n1cnnc1C1CCCN(S(=O)(=O)CCCF)C1` (centres undefined), the INHIBITION is recorded as 39.7%.

For `Cc1ccccc1C(C(=O)NCCSC(F)(F)F)N(C)C` (centres undefined), the INHIBITION turned out to be -33.8%.

In the case of `O=C(c1cnn2c1OCCC2)N1CCC2(CC1)OCCO2`, the INHIBITION stood at -14.2%.

With `CCn1cc(CNCc2ccc(C(=O)OC)cc2)c(C)n1`, the INHIBITION is given as 39.7%.

`COc1cc(NCc2ccncc2)c(-c2nn[nH]n2)cc1OC`: the INHIBITION was -34.6%.

`Cc1nn(C)cc1-c1ccnc(N(C)Cc2cccs2)n1`: the INHIBITION is listed as 35.5%.

Take `O=C(NC1CCN(CC2CC2)C1)c1ccc(N2CCC(O)CC2)cc1` (centres undefined): the INHIBITION is listed as 77.7%.

On to `CCCS(=O)(=O)N1CC(=O)N(CCCc2ccccc2)CC(O)C1` (centres undefined), for which the INHIBITION was determined as 48.7%.

For the molecule `COC(=O)c1ccc(CNCc2ccn(C)n2)cc1`, the INHIBITION is reported as 56%.

On to `CCOC(=O)[C@]12CCCN(Cc3nccs3)C[C@H]1CN(C(C)C)C2`, for which the INHIBITION was 76.4%.

Take `Cc1ccc(C(=O)NCc2ccc(N3CCCC(C(N)=O)C3)cc2)o1` (centres undefined): the INHIBITION came out at 29.7%.

For the molecule `NC(=O)C(NC1CCN(CC2CCCCC2)CC1)c1ccccc1` (centres undefined), the INHIBITION is -139%.

Regarding `OCCN1CCC(c2cncc(-c3cccc(Cl)c3)n2)CC1`, the INHIBITION is on record as 23.2%.

For the molecule `CCOC(=O)C1CCN(Cc2csc(C(C)(C)C)n2)CC1`, the INHIBITION amounted to -13.3%.

With `O=C(CCn1cncn1)NCC1CCS(=O)(=O)C1` (centres undefined), the INHIBITION is 84.2%.

As for `Cc1cnn(CC2CCCCN2c2nn3cc(C)nc3s2)c1` (centres undefined), the INHIBITION turned out to be -23.9%.

For the molecule `COc1ccc(CCNC(=O)CC(NC(N)=O)c2ccccc2)cc1` (centres undefined), the INHIBITION turned out to be 29.1%.

On to `CCn1cc(-n2cc3nc(N4CCOCC4)[nH]cc-3c2=O)cn1`, for which the INHIBITION was determined as -37.9%.

For `Cc1cnn(CC(C)NCc2ccc(OCc3noc(C)n3)cc2)c1` (centres undefined), the INHIBITION is -79.3%.

As to `CC(O)CN(C)C(=O)CCNC(=O)OC(C)(C)C` (centres undefined), the INHIBITION worked out at 44.9%.

In the case of `COCCn1ccc2c(C(=O)O)cccc21`, the INHIBITION came to 17.7%.

With `Cn1nccc1-c1cnc2n1CCNC21CCN(C(=O)C2(C)CC2)CC1`, the INHIBITION came to 13.1%.

As to `CC(C)c1nccn1C1CCCN(C(=O)c2cn3cccnc3n2)C1` (centres undefined), the INHIBITION is given as 1.78%.

Regarding `O=C1NCCO[C@H]2CN(C(=O)Cc3cccs3)CC[C@@H]12`, the INHIBITION is recorded as 14%.

In the case of `COc1ccc(CN(C)c2nccc(-c3cn(C)nc3C)n2)cc1`, the INHIBITION is on record as -7.76%.

With `C=C/C=c1\c(=C/C)oc2c(NCc3ccccc3)nc(C)nc12`, the INHIBITION is recorded as 68%.

`O=C(Cn1c(=O)[nH]c2cn(-c3ccccc3)c(=O)n21)NC1CCCCC1`: the INHIBITION is reported as -6.61%.

In the case of `CC(C)CN1C(=O)CO[C@@H]2CN(C(=O)C3CCOCC3)C[C@H]21`, the INHIBITION came to 11.3%.

For `CC(NCCCC#N)c1ccc(S(C)(=O)=O)c(F)c1` (centres undefined), the INHIBITION is given as 19.1%.

`CC(Cn1cccn1)NC(=O)NCCc1ccsc1` (centres undefined): the INHIBITION is listed as 21.5%.

As for `O=C(CC1CC2(CCN(CC3CC3)CC2)Oc2ccccc21)NC1CC1` (centres undefined), the INHIBITION is 7.5%.

For the molecule `COCCn1ccc2c(C(=O)NC(C)C)cccc21`, the INHIBITION is on record as 1.8%.

For `CNCc1cn(C2CCN(C(=O)NCc3ccco3)CC2)nn1`, the INHIBITION was 71.2%.

`CN1CCc2c(C#N)c(NCCc3ccccc3)n3cnnc3c2C1`: the INHIBITION is 60.7%.

For `COCC1CN(c2ccc3c(Cl)ccnc3c2F)CCO1` (centres undefined), the INHIBITION is 84.2%.

As to `CCc1nnc2n1CCN(C(C(N)=O)c1ccc(F)cc1)C2` (centres undefined), the INHIBITION was 1.45%.

As to `CS(=O)(=O)c1ncc(CN2CCN3CCCC3C2)n1CC1CCCCC1` (centres undefined), the INHIBITION is listed as 12.3%.

For `Cc1cc(C)n(CC2CCCN2C(=O)c2ccc(N(C)C)nn2)n1` (centres undefined), the INHIBITION is listed as 38.8%.

Take `O=C1[C@@H]2CN(c3ncnc4sccc34)C[C@]2(C(=O)O)CN1CC1CC1`: the INHIBITION stood at 29.2%.

On to `N#CC1(c2ccccc2)CCN(C(=O)CN2C(=O)CCNC2=O)CC1`, for which the INHIBITION is recorded as 30.1%.
